Most compounds without a hit are left out; they make up all but 0.92% or so of the library.
BLM inh = qHTS Assay for Inhibitors of Bloom's syndrome helicase (BLM); RecQ-like DNA helicase BLM (Homo sapiens), P54132; recombinant BLM DNA unwinding, fluorescence dequenching; Potency, µM (doses to about 56.1 µM), for inactives: at the highest dose activity change, negative = inhibition, usual class: inhibitors; hit rate 0.2% among 350,000;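 note: plate controls were vehicle for no effect and no enzyme for full effect; nearly all actives have a fitted effect of over 35% in size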
WRN helicase inh = qHTS for Inhibitors of WRN Helicase | hit rate 0.46% among 360,000 | Bifunctional 3'-5' exonuclease/ATP-dependent helicase WRN (Homo sapiens), Q14191 | AID 651768, 2012 | WRN helicase unwinding, fluorescent forked duplex, kinetic | Potency, µM (series often up to 114 µM), for the others: top-dose activity change, negative = inhibition, actives largely listed as inhibitors; note: nearly all actives have a fitted effect of over 55% in size
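Kinetic fluorescence helicase assay: unwinding of a quenched forked DNA duplex (100 nM final) with 2 mM ATP final raises red fluorescence (525/598 nm). Compounds sat 15 min at room temperature with 20 nM WRN beforehand.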
RECQ1 helicase = qHTS Assay for Inhibitors of RecQ-Like Dna Helicase 1 (RECQ1) | hit rate 0.54% among 240,000 | ATP-dependent DNA helicase Q1 (Homo sapiens), P46063 | AID 2549, 2010 | RECQ1 DNA unwinding, red fluorescence kinetic read | Potency, µM (series often up to 57.3 µM), for inactives: at the top dose activity, negative = inhibition, usual class: inhibitors;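 note: plate controls were vehicle for no effect and no enzyme for full effect; nearly all actives have a fitted effect of over 30% in size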
Target sequence (P46063 whole entry, looked up): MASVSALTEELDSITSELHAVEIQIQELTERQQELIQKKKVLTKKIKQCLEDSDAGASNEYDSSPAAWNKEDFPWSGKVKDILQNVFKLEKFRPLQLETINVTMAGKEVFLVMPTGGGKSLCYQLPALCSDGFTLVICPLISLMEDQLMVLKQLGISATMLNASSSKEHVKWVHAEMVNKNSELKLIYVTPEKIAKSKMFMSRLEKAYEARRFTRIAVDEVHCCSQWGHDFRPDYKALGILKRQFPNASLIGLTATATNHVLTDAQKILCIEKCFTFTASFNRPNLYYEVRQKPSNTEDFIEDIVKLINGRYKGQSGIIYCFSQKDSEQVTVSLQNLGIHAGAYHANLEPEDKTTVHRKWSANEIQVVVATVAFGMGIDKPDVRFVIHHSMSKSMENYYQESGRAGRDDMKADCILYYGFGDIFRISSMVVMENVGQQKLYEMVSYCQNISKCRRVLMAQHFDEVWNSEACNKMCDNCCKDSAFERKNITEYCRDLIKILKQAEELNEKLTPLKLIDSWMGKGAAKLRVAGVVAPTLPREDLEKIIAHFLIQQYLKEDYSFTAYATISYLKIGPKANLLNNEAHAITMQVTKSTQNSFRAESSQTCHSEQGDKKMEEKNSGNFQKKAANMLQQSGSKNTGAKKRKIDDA
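50 nM RECQ1T1 preincubated 15 min with compound in Tris pH 8.0 buffer with MgCl2, DTT, Tween-20 and 2.5 ug/ml poly(dI-dC); started with 200 nM TAMRA/BHQ-2 forked duplex and 2 mM ATP. Unwinding read as fluorescence (525/598 nm), two reads 2 h apart.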
APE1 inh = qHTS Assay for Inhibitors of the Human Apurinic/apyrimidinic Endonuclease 1 (APE1) | DNA repair nuclease/redox regulator APEX1 (Homo sapiens), P27695 | recombinant APE1, TAMRA/BHQ-2 abasic DNA cleavage fluorescence | Potency, µM (series often up to 65.8 µM), without a hit: at the highest dose activity change, negative = inhibition, hits mostly inhibitors | hit rate 0.35% among 350,000 | AID 2517, 2012;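 note: plate controls were vehicle for no effect and reference inhibitor for full effect; nearly all actives have a fitted effect of over 55% in size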
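0.75 nM APE1 + cpd, 15 min RT; start w/ 50 nM TAMRA/BHQ-2 THF-abasic dsDNA; kinetic fluor 525/598 nm ×3 reads @60 s; Δ(read3−read1); normalized to DMSO and NSC13755 control wells.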
L3MBTL1 block = qHTS Assay for the Inhibitors of L3MBTL1. Lethal(3)malignant brain tumor-like protein 1 (Homo sapiens), Q9Y468. AlphaScreen L3MBTL1–H3K9me1 peptide binding. Potency, µM (doses to about 57.1 µM), for inactives: at the highest dose activity, negative = inhibition, most hits filed as inhibitors. hit rate 0.66% among 230,000; note: nearly all actives have a fitted effect of over 60% in size
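L3MBTL1 50 nM + b-AHA-H3(1-15)K9me1 75 nM, 30 min RT; compound added, 30 min RT; streptavidin donor/Ni-chelate acceptor beads 10 ug/mL each final, 30 min RT dark; AlphaScreen read.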
Active calls of the source: *; i = inactive; ? = inconclusive; / = no result shown; ! = repeats disagree; [ ] = dose if it differs, or a comment. Calls come from the whole dose curve; as a rule, active = well fitted curve in the direction sought with a large enough effect; inconclusive = small, poorly fitted or top-dose-only effect, or another doubt; inactive = no such curve, though single readings can be large; an effect the other way counts as inactive or inconclusive. Unless noted, % is set by controls: 0 for no effect and ±100 for the full control effect; potency is the fitted concentration of half-maximal effect.

SMILES | BLM inh | WRN helicase inh | RECQ1 helicase | APE1 inh | L3MBTL1 block
Cc1ccc(C(=O)Nc2nnc(CC(=O)N/N=C/c3ccc(O)c(O)c3)s2)cc1 | 13µM* | 20µM* | / | 1.9µM* | /
COC(=O)C[C@@H]1O[C@H]1[C@H](C)[C@@H](OC)C(C)C | 0%[12.4 µM] | / | 11%[11.5 µM] | -2%[12.4 µM] | /
O=C(Nc1cccc(F)c1)N1CCCC2(CCN(C(=O)c3cc(C(F)(F)F)cc(C(F)(F)F)c3)CC2)C1 | -6% | / | -21% | -3% | /
COC(=O)NC(c1ccccc1)C(C#N)C(=O)OC (stereo unspecified) | 7%[12.4 µM] | / | 15%[11.5 µM] | 30%[12.4 µM] | /
O=c1oc2cc(O)ccc2c2oc3cc(O)ccc3c12 | ? | ? | 32µM* | ? | 6%
NC(=O)c1ccc(N=Cc2ccc([N+](=O)[O-])s2)cc1 | -3% | -3% | ? | ? | 13µM*
Cn1cnc([N+](=O)[O-])c1S(=O)(=O)Oc1ccc(Cl)cc1 | / | 35µM* | / | / | /
Oc1c(CN2CCOCC2)cc(CN2CCOCC2)c(O)c1O | / | 22µM* | / | / | /
Cc1cc(C)c2c(=O)c(C#N)coc2c1 | -6% | 56µM* | -21% | -6% | 3%
O=C(NCCO)c1ccc2nc(-c3ccco3)c(-c3ccco3)nc2c1 | -27% | 11µM* | -28% | ? | /
COc1ccc(-c2nn(-c3ccccc3)cc2/C=C2/SC(=S)N(CCC(=O)O)C2=O)cc1 | -2% | 50µM* | / | 17µM* | /
COC(=O)CCNC(=O)NC(CCC(C)C)c1c(-n2cccc2)sc2c1CCN(C)C2 (stereo unspecified) | -2% | / | / | / | /
O=C1C(NS(=O)(=O)c2ccc(Cl)cc2)=C(N2CCCCC2)C(=O)c2ccccc21 | -16% | -30% | -5% | 9% | 25µM*
O=C1COc2cc(S(=O)(=O)NCc3ccco3)c(Cl)cc2N1 | -12% | / | / | -20% | 32µM*
CNc1ccc(-c2nc3ccccc3s2)cc1 | -7% | / | -4% | 5% | /
N#CC1=C(N)Oc2n[nH]c(-c3cccs3)c2C1c1ccoc1 (stereo unspecified) | -3% | 45µM* | -4% | -6% | /
CNc1cccc2c1C(=O)c1ccccc1C2=O | -15% | -27% | -17% | -7% | 8.9µM*
N#Cc1c(-c2cccc(O)c2)no[n+]1[O-] | / | / | / | -3% | /
Cn1cc(CNC(=O)c2cnn3c2NC(=C2CC2)C=C3C(F)F)cn1 | / | / | / | 8% | /
CCOc1ccc(C(=O)Nc2nnc(SCc3cc(=O)c4cc(C)ccc4[nH]3)s2)cc1 | -4% | / | / | / | /
Cc1cc(C)c(NC(=O)CSc2nnc(-c3ccccn3)n2N)c(Cl)c1 | -3% | 4% | -1% | 2% | 28µM*
Cc1cc(C)n(-c2ccc([N+](=O)[O-])cc2-c2nn[nH]n2)n1 | 4% | 2% | -11% | 10% | /
O=C(/C=C/c1ccncc1)c1cc(Cl)ccc1O | -8% | -1% | -7% | 54% | -24%
Cc1cc(O)cc(O)c1C(=O)OC1(C)C(=O)C=C2C=C(/C=C/CO)OC=C2C1=O (stereo unspecified) | 27% | / | -20% | ? | /
Clc1ccccc1-c1ccc2ncnc(NCc3cccs3)c2c1 | / | / | / | -6% | 6%
SMILES | BLM inh | WRN helicase inh | RECQ1 helicase | APE1 inh | L3MBTL1 block
CCOc1ccc(CCNC(=O)c2ccc(-c3nc(CSc4ccccc4)c(C)o3)cc2)cc1 | 0% | / | / | / | /
NC[C@H]1O[C@H](O[C@H]2[C@H](O[C@@H]3O[C@H](CO)[C@@H](O)[C@H]3O)C(O)[C@H](N)C[C@@H]2N)[C@H](N)[C@@H](O)[C@@H]1O (stereo partly specified) | / | / | / | 4%[21 µM] | /
CCCCc1ccc(C2C(C#N)=C(N)SC(N)=C2C#N)s1 | -21% | / | 22µM* | 13% | -13%
O=C(O)CSc1nc2sc3c(c2c(=O)n1Cc1ccccc1)CCCCC3 | -8% | -3% | / | 21% | /
Cc1cccc2c1NC(=O)C2=O | / | 28µM* | / | / | /
COc1ccc(CCN2C(=O)/C(=C\c3ccco3)SC2=S)cc1OC | -27% | 1% | -8% | 18% | 18µM*
O=C(O)c1ccc(/C=N/NC(=O)c2cc3ccccc3cc2O)cc1 | / | ? | / | -2% | 32µM*
CCc1nn(CC(=O)NCc2ccc(C)cc2)c(=O)c2cc3occc3n12 | -6% | / | / | / | /
Cc1cccc(N=Nc2ccc(O)c3ncccc23)c1 | 1% | -28% | i | -7% | 20µM*
O=C(N/N=C/c1cc(Cl)cc([N+](=O)[O-])c1O)NC12CC3CC(CC(C3)C1)C2 | ? | 45µM* | 5% | -1% | -24%
O=C(Cc1ccc(Cl)cc1)Nc1cccc(C(=O)Nc2ccccc2C(=O)O)c1 | -7% | 89µM* | / | -7% | /
S=c1[nH]nc(-c2ccccn2)n1/N=C/c1ccc(Cl)cc1 | -3% | -30% | -3% | 6% | 16µM*
C[C@@H]1O[C@@H](OC[C@H]2O[C@@H](Oc3c(-c4ccc(OCCO)c(OCCO)c4)oc4cc(OCCO)cc(O)c4c3=O)[C@H](O)[C@@H](O)[C@@H]2O)[C@H](O)[C@H](O)[C@H]1O | / | / | / | -3% | /
CS(=O)(=O)C1=NSC2=NC(=O)/C(=C\c3cccn3-c3ccccc3Cl)C(=N)N21 | -29% | -10%[11.6 µM] | 25µM* | -8% | -4%
FC(F)(F)c1cc(Oc2ccc(Cl)cc2)nc(-c2ccccn2)n1 | -4% | 8% | -5% | -4% | 0%
O=C(O)c1cc(O)c2c(c1)[C@H]([C@H]1c3cc(C(=O)O)cc(O)c3C(=O)c3c(O[C@@H]4O[C@H](CO)[C@@H](O)[C@H](O)[C@H]4O)cccc31)c1cccc(OC3O[C@H](CO)[C@@H](O)[C@H](O)[C@H]3O)c1C2=O (stereo partly specified) | / | 4µM* | / | 0.067µM* | 0.16µM*
CNc1ccc(Br)cc(C(=O)/C=C/c2cc(OC)ccc2OC)c1=O | -14% | -9%[11.6 µM] | -1% | -6% | 14µM*
Cc1cc(C)cc(NC(=O)C2CCCN(c3nnc(-n4c(C)ccc4C)s3)C2)c1 (stereo unspecified) | -11% | / | / | / | /
CCOc1ccc(OCCN2C(=O)c3ccccc3C2=O)cc1 | -4% | 6% | / | -16% | /
Cc1cc(C(=O)CSc2nnc(-c3ccncc3)n2-c2ccccc2)c(C)n1C | -13% | ? | ? | -5% | -24%
NS(=O)(=O)c1ccc(Nc2ccccc2)c([N+](=O)[O-])c1 | -5% | -10% | 7% | ? | -8%
COC(=O)c1ccccc1NC(=O)COC(=O)c1ccccc1N=Nc1ccc(N(C)C)cc1 | -10% | -16% | 5% | 0% | 10µM*

High-throughput results (PubChem BioAssay)
